Results published in PubChem BioAssay.

What was measured:
[1] = biological target: Tumor necrosis factor receptor superfamily member 10B (Homo sapiens) (UniProt O14763); assay: caspase-8 TRAIL sensitization, hit retest, confirmation, cell-based, NB7+caspase-8, with/without TRAIL, luminescence panel (AID 651596); details: NB7 neuroblastoma + caspase-8, TRAIL sensitization, luminescence viability, with TRAIL, mean of runs, at 10 µM, stronger effect = higher value
[2] = as above; details: NB7 neuroblastoma + caspase-8, without TRAIL, luminescence viability, without TRAIL, mean of runs, at 10 µM

Tumor necrosis factor receptor superfamily member 10B (Homo sapiens), sequence (O14763 whole entry, looked up): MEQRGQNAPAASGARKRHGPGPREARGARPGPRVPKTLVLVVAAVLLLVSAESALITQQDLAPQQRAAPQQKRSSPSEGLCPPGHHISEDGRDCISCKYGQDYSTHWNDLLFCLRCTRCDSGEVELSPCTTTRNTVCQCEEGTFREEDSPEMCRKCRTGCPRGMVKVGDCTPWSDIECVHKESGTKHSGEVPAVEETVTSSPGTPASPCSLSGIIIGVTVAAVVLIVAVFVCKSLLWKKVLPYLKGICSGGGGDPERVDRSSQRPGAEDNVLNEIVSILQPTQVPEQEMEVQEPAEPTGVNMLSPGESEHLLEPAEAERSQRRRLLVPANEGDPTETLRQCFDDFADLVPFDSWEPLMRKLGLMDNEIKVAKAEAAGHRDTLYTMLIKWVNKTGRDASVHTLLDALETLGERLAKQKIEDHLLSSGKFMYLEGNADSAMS

Molecule `O=C(Nc1ccc2c(c1)OCCO2)c1ccc(Cl)cc1` has an activity [1] of 66.3% and an activity [2] of 69.5%.
`Nc1nc2ccccc2n1C(=O)c1ccc(F)cc1` gave an activity [1] of 91.5% and an activity [2] of 91%.
`C/C(=N\NC(=O)c1nn(C)c(C)c1Br)c1cccc(NC(=O)c2ccc(F)cc2)c1` showed an activity [1] of 46% and an activity [2] of 50.5%.
In the case of `C[C@H](NC(=O)c1ncn2c1c(=O)[nH]c1ccc(Br)cc12)c1ccccc1`, the activity [1] is reported as 27.2% and the activity [2] is reported as 7.95%.
Work on `CCCCN=C1NN=C(c2ccc3c(c2)OCCO3)CS1` yielded an activity [1] of 47.9% and an activity [2] of 31.8%.
For `Clc1ccc(-n2cnc3c(Cl)ncnc32)cc1Cl`, the activity [1] was 71.7% and the activity [2] was 79%.
In the case of `CCOC(=O)c1cn(-c2ccc(F)c(F)c2F)c2c(F)c(F)c(F)cc2c1=O`, the activity [1] is reported as 64% and the activity [2] is reported as 41.5%.
For `Cc1cc(N2CCOCC2)n2ncc(-c3ccccc3)c2n1`, the activity [1] was 66.8% and the activity [2] was 52.8%.
Molecule `C#CC(=O)N(c1cccc(OC)c1)C(C(=O)NC1CCCC1)c1cccs1` (configuration not stated) has an activity [1] of 99.4% and an activity [2] of 99.5%.
For `O=C(Nc1ccc2c(c1)CCC2)c1ccc(F)cc1`, the activity [1] was 49.5% and the activity [2] was 44.1%.
For `NC(c1csc(NC(=O)Nc2ccc(OC(F)(F)F)cc2)n1)C1CCCCC1` (configuration not stated), the activity [1] was 63.7% and the activity [2] was 92.2%.
Molecule `Cc1cc(NC2CCCC2)n2ncc(-c3ccccc3)c2n1` has an activity [1] of 69.1% and an activity [2] of 69.1%.
`O=C(CCl)N(c1ccccc1)C1CCCCC1` showed an activity [1] of 99.4% and an activity [2] of 99.8%.
`CCC(C)c1ccc(-c2cc(C(=O)OCC(=O)Nc3cc(C)on3)c3ccccc3n2)cc1` (configuration not stated) gave an activity [1] of 85.1% and an activity [2] of 85.7%.
With `COc1ccc(N2Cc3ccccc3C2=O)cc1` the activity [1] was 67% and the activity [2] was 62.5%.
With `COc1ccc(C(=O)Nc2ccccc2C(=O)Nc2cccnc2)cc1` the activity [1] was 58.9% and the activity [2] was 55.5%.
In the case of `COc1cccc(C(=O)Nc2ccc(NC(=O)C(C)(C)C)cn2)c1`, the activity [1] is reported as 79.7% and the activity [2] is reported as 83%.
Molecule `COc1ccc(-c2nc3ccccc3[nH]2)cc1` has an activity [1] of 89% and an activity [2] of 90.7%.
Work on `FC(F)(F)c1cc(Cl)c2nc(-c3ccccc3)cn2c1` yielded an activity [1] of 65% and an activity [2] of 76.1%.
Work on `COc1ccc(/C=C/C(=O)NC(=S)Nc2ccccn2)cc1` yielded an activity [1] of 29% and an activity [2] of 37.3%.
In the case of `O=c1[nH]c(/C=C/c2ccccc2Cl)nc2ccccc12`, the activity [1] is reported as 75.5% and the activity [2] is reported as 65.7%.
Molecule `COc1ccc(N2C(N)=NC(N)=NC2(C)C)cc1` has an activity [1] of 78.6% and an activity [2] of 86.5%.
Work on `Cc1ccc(Cn2ncc(Cl)c(Cl)c2=O)cc1` yielded an activity [1] of 97.2% and an activity [2] of 99.3%.
Molecule `CCn1cc(/C=C/C(=O)c2ccc(O)cc2)c(C)n1` has an activity [1] of 63.8% and an activity [2] of 57.5%.
For `O=[N+]([O-])c1ccc(Sc2ccncn2)c([N+](=O)[O-])c1`, the activity [1] was 16.8% and the activity [2] was 65.8%.
In the case of `COc1oc(C(=O)NC2CCCCC2)c(-c2ccc(Cl)cc2)c1S(=O)(=O)c1ccccc1`, the activity [1] is reported as 97.8% and the activity [2] is reported as 96.8%.
Molecule `O=C(NC1=NC2CCCCC2N1)c1ccccc1` (configuration not stated) has an activity [1] of 62.8% and an activity [2] of 52.1%.
In the case of `COc1ccccc1N1CCN(c2ccc(-c3ccccc3)nn2)CC1`, the activity [1] is reported as 80.9% and the activity [2] is reported as 86.2%.
With `Cc1ccc(OCc2nc(-c3ccccn3)no2)c(Br)c1` the activity [1] was 59.6% and the activity [2] was 56.6%.
In the case of `CCC(=O)Nc1cccc(-c2ccc(N3CCCCC3)nn2)c1`, the activity [1] is reported as 85.5% and the activity [2] is reported as 84.5%.
Work on `c1ccc(-c2nnc3sc(CN4CCC5(CC4)OCCO5)cn23)cc1` yielded an activity [1] of 57.7% and an activity [2] of 60.9%.
Molecule `CCOC(=O)C1CCN(C(=O)C2c3ccccc3C(=O)N(C)C2c2ccc(OC)cc2)CC1` (configuration not stated) has an activity [1] of 66.1% and an activity [2] of 60.9%.
Work on `Cc1ccc(Nc2nc(N)c3ccccc3n2)cc1C` yielded an activity [1] of 83% and an activity [2] of 78%.
Work on `O=C(Nc1ccc(-c2nc3ccccc3o2)cc1)C1CCCO1` (configuration not stated) yielded an activity [1] of 51.7% and an activity [2] of 43%.
Molecule `CC(/C=N/NC(=O)c1nn(C)c(C)c1Br)=C\c1ccccc1` has an activity [1] of 72.4% and an activity [2] of 74.6%.
`CN(c1ccccc1)S(=O)(=O)c1ccc(NC(=O)c2nc(S(C)(=O)=O)ncc2Cl)cc1` showed an activity [1] of 80.7% and an activity [2] of 99.3%.
Molecule `CCOC(=O)c1sc2nc(-c3cccnc3)ccc2c1N` has an activity [1] of 56% and an activity [2] of 49.2%.
In the case of `O=C(Nc1ccc2c(c1)OCO2)N1CCN(Cc2ccco2)CC1`, the activity [1] is reported as 78.8% and the activity [2] is reported as 75.2%.
`NC1=NC[C@H](CC2CCCCC2)N1CCc1cc(C(F)(F)F)cc(C(F)(F)F)c1` gave an activity [1] of 40.9% and an activity [2] of 80%.
`CN(C)CCCN(C(=O)/C=C/c1cccs1)c1nc2c(F)cccc2s1` gave an activity [1] of 56.7% and an activity [2] of 93%.
With `N#Cc1ccccc1NC(=O)COC(=O)/C=C/c1cn(-c2ccccc2)nc1-c1ccc(Cl)cc1` the activity [1] was 39.5% and the activity [2] was 80.4%.
For `COc1ccc(C(=O)Nc2nc3ccccc3[nH]2)cc1`, the activity [1] was 96.3% and the activity [2] was 95.1%.
With `O=[N+]([O-])c1cc(S(=O)(=O)N2CCCCCC2)ccc1F` the activity [1] was 83.9% and the activity [2] was 72.6%.
With `c1ccc2c(c1)COc1c3cc4c(cc3nn1-2)OCO4` the activity [1] was 67.7% and the activity [2] was 53.8%.
Work on `O=C(CSc1nnc(-c2ccc(O)cc2)o1)Nc1cccc(O)c1` yielded an activity [1] of 50.6% and an activity [2] of 55.7%.
Molecule `CCC(C)N(CC(=O)Nc1cccc(C)c1C)C(=O)CCl` (configuration not stated) has an activity [1] of 99.5% and an activity [2] of 99.3%.
With `O=C(Nc1ccccn1)c1onc2c1CCCC2` the activity [1] was 78.8% and the activity [2] was 78.2%.
`CC1(C)N=C(N)N=C(N)N1c1ccc(OCC(=O)N2CCOCC2)c(Cl)c1` gave an activity [1] of 81.6% and an activity [2] of 86%.
For `CC1CCc2cc(F)ccc2N1C(=O)CCl` (configuration not stated), the activity [1] was 99.3% and the activity [2] was 98.8%.
In the case of `CC(C)N(CC(=O)Nc1ccc(Cl)cc1C(F)(F)F)C(=O)CCl`, the activity [1] is reported as 99.4% and the activity [2] is reported as 96.2%.
Work on `COc1ccc(C2c3ccc4ccccc4c3Oc3ncn(CCCN(C)C)c(=N)c32)cc1` (configuration not stated) yielded an activity [1] of 24.2% and an activity [2] of 76.8%.
Work on `Cc1ccc2nc(N(CCCN(C)C)C(=O)c3ccc(S(=O)(=O)N4CCc5ccccc5C4)cc3)sc2c1` yielded an activity [1] of 55.4% and an activity [2] of 68.3%.
`CCc1nc(N2CCN(C(=O)CCl)CC2)c2c3c(sc2n1)CC(C)CC3` (configuration not stated) showed an activity [1] of 99.3% and an activity [2] of 91.5%.
In the case of `COc1ccc(C(=O)O/N=C(\N)c2ccccc2Cl)cc1OC`, the activity [1] is reported as 95.7% and the activity [2] is reported as 92.8%.
For `Nc1nc(=S)c2ncn([C@@H]3O[C@H](CO)[C@@H](O)[C@H]3O)c2[nH]1`, the activity [1] was 70.6% and the activity [2] was 73.5%.
`COc1ccccc1-c1cc2nc(-c3ccccc3)cc(N3CCN(C(=O)c4ccoc4)CC3)n2n1` gave an activity [1] of 78.4% and an activity [2] of 62.7%.
`CC(C)CC(=O)Nc1ccc(-c2cn3ccsc3n2)cc1` gave an activity [1] of 85.2% and an activity [2] of 88.2%.
With `Cc1ccc2nc(Cl)c(/C=N/Nc3ccc(C(=O)O)cc3)cc2c1` the activity [1] was 90.2% and the activity [2] was 86.4%.
`CCOc1ccc(-c2nc(-c3cccnc3)no2)cc1` gave an activity [1] of 53.3% and an activity [2] of 51.5%.
With `COc1cc(NC(=O)Nc2nc(C(N)Cc3ccc(C(F)(F)F)cc3)cs2)cc(OC)c1OC` (configuration not stated) the activity [1] was 29.9% and the activity [2] was 74.6%.
`COc1ccc(-c2cc(CNc3nc(NC(C)C)nc4cc(-c5ccccc5)sc34)on2)cc1` gave an activity [1] of 91.6% and an activity [2] of 92.4%.
`COc1ccc(/C=N/Nc2cc(C)nc3ccc(Br)cc23)cc1` showed an activity [1] of 61% and an activity [2] of 78%.
`C/C(=N\NC(=O)c1ccccc1O)c1ccc(Br)s1` showed an activity [1] of 57.8% and an activity [2] of 69.5%.
Molecule `COc1ccc(C(=O)Nc2ccc(C)cn2)c(OC)c1` has an activity [1] of 95.3% and an activity [2] of 95.2%.
Molecule `COc1cccc2cc(-c3nc4ccccc4[nH]3)c(=O)oc12` has an activity [1] of 64.5% and an activity [2] of 61.1%.
For `Cc1ccc(-c2cnn(-c3ccccc3)c2N)cc1`, the activity [1] was 78.6% and the activity [2] was 77%.
Molecule `Cc1ccccc1-c1nc2sc3c(c2c(=O)n1N)CCCC3` has an activity [1] of 44% and an activity [2] of 46%.
For `Cc1nc2c(-c3ccc(F)cc3)cnn2c(N)c1-c1ccc(F)cc1`, the activity [1] was 66.2% and the activity [2] was 57%.
For `Cc1ccc(C)c(NC(=S)NC(NC(=O)Cc2cccc3ccccc23)C(Cl)(Cl)Cl)c1` (configuration not stated), the activity [1] was 82.6% and the activity [2] was 87.8%.
With `CCCCn1c(SCC(=O)Nc2nnc(CC)s2)nc2c1c(=O)n(C)c(=O)n2C` the activity [1] was 68% and the activity [2] was 70.1%.
With `O=C(N/N=C/c1cccc(O)c1)c1ccc2c(c1)OCCO2` the activity [1] was 93.8% and the activity [2] was 90.7%.
`O=C(Nc1ccccc1C(=O)N/N=C/c1ccncc1)c1ccccc1` gave an activity [1] of 91.7% and an activity [2] of 87.5%.
`Cc1ccc(-c2nnc(-c3cccc4ccccc34)o2)cc1` showed an activity [1] of 58.2% and an activity [2] of 44%.
For `Fc1ccc(-n2nnc(-c3cnc4ccccc4c3)n2)cc1`, the activity [1] was 70.8% and the activity [2] was 63.9%.
With `Cc1ccc(-c2cc(C(=O)N/N=C/c3cccnc3)c3ccccc3n2)cc1C` the activity [1] was 43.9% and the activity [2] was 35%.
For `N#Cc1c(NC(=O)c2ccccc2)sc2c1CCCCC2`, the activity [1] was 46.5% and the activity [2] was 49.6%.
